The list is not random: actives were taken first. Their share in the collection is about 28%.
CYP2C9 inh: blockers of cytochrome P450 2C9 activity – biochemical, luminescence, ADME assay, primary screen | P11712 | CYP2C9 Supersomes, luciferin-H conversion | inhibition, % at 5 µM | actives 20% (n = 96,000);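 active means blocking of liver enzyme CYP2C9 beyond about 50% at 5 µM, limit read from the data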
Target sequence (P11712 whole entry, looked up): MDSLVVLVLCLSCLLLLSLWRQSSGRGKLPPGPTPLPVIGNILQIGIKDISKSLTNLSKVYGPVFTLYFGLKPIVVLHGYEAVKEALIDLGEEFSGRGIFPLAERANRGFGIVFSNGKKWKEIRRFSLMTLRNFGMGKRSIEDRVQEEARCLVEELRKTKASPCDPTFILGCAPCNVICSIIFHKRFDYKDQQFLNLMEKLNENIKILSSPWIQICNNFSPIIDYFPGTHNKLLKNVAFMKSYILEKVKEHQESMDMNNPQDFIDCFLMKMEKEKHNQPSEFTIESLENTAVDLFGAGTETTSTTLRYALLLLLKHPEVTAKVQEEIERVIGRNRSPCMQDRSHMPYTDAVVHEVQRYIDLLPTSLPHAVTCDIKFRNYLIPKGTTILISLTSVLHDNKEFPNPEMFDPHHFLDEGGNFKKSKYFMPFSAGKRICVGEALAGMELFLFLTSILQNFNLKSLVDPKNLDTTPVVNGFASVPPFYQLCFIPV
CYP2C19 activ: human CYP2C19 activators, primary screen, biochemical, luminescence; Cytochrome P450 2C19 (Homo sapiens), P33261; recombinant CYP2C19, luciferin-H EGE luminescence; active compounds read high; 0 = fully inhibited enzyme, 1 = untreated enzyme; activation factor at 5 µM; 96,000 tested, under 10 active;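 active means activation factor of at least 2 at 5 µM in the primary screen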;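 further: 0 = wells with 2.5 mM tranylcypromine and 1 = vehicle-only wells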
Mac1 fbg enh: enhancers of CD11b/CD18 adhesion to fibrinogen, primary screen, K562 cells, luminescence. actives 0.07% (n = 93,000). ATPlite luminescence. Integrin beta-2 (Homo sapiens) + Integrin alpha-M (Homo sapiens), P05107+P11215. activation, % at 10 µM;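 active means 10 µM primary screen giving 50% or more activity, confirmed by 40% or more on retest at that dose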
CYP2C9 act: human CYP2C9 activators, primary screen, biochemical, luminescence; Cytochrome P450 2C9 (Homo sapiens), P11712; recombinant CYP2C9, luciferin-H conversion; active compounds read high; factor 1 = untreated enzyme, 0 = blocked; activation factor at 5 µM; actives 1.4% (n = 96,000);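 active means activation factor of 2 or more for CYP2C9 at a 5 µM dose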;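 further: 0 = sulfaphenazole-blocked wells and 1 = vehicle-only wells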
CYP2C19 inhib: blockers of cytochrome P450 2C19 activity – biochemical, luminescence, ADME assay, primary screen. actives 21% (n = 96,000). CYP2C19 Supersomes, luciferin-H EGE luminescence, 30 min. inhibition, % at 5 µM. AID 778, 2007;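 active means CYP2C19 inhibition above a set limit at 5 µM in the primary screen, cut at about 50% in these data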;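 further: plate controls were negative control wells for no effect and 2.5 mM tranylcypromine positive control for full effect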
CD11b adhes inh: inhibitors of CD11b/CD18 adhesion to fibrinogen, primary screen, K562 cells, luminescence; Integrin beta-2 (Homo sapiens) + Integrin alpha-M (Homo sapiens), P05107+P11215; ATPlite luminescence; Mn2+ added to activate the integrin; inhibition, % at 10 µM; actives 0.54% (n = 93,000);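 active means primary inhibition of 50% or more at 10 µM, then 40% or more on retest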
* marks the source's active call; other numbers are inactive results; x = not tested or not shown.

SMILES | CYP2C9 inh | CYP2C19 activ | Mac1 fbg enh | CYP2C9 act | CYP2C19 inhib | CD11b adhes inh
O=c1[nH]c(CN2CCN(C/C=C/c3ccccc3)CC2)nc2ccccc12 | 18.1 | 0.7 | 4.0 | 0.8 | 27.3 | -28.1
Cc1c(NC(=O)C(Sc2ccccc2)c2ccccc2)cccc1[N+](=O)[O-] (configuration not stated) | 22.8 | 1 | x | 0.8 | -1.1 | x
COc1ccccc1N1CCN(CCC(=O)Nc2ccc3c(c2)OCO3)CC1 | 64.7* | 0.5 | -1.8 | 0.4 | 54.4* | 3.4
Cc1c(Br)c([N+](=O)[O-])nn1C(C)C(=O)Nc1c(C)n(C)n(-c2ccccc2)c1=O (configuration not stated) | 16.1 | 0.9 | -1.6 | 0.8 | 10.8 | -11.0
Cc1cc(C)c(C(N)=O)c(NC(=O)Nc2ccccc2)n1 | -0.2 | 1 | 1.2 | 1 | -4.8 | 12.7
COC(=O)c1[nH]c2ccccc2c1NC(=O)CN1CCN(C/C=C/c2ccccc2)CC1 | 86.1* | 0.3 | -4.1 | 0.1 | 73.8* | 32.5
C/C(=N\O)c1ccc2c3ccccc3n(C)c2c1 | 54.8* | 0.7 | -5.2 | 0.5 | 34.2 | -1.5
CC(=O)OC(C(=O)NCc1ccco1)c1ccncc1 (configuration not stated) | 55.2* | 0.7 | 0.8 | 0.4 | 31.2 | -8.6
O=C(CSc1nnnn1-c1ccccc1)Nc1nsc(-c2ccc(Cl)cc2)n1 | -177.0 | 0.3 | 3.5 | 2.8* | 74.9* | 15.5
O=C(O)CSc1cnc2ccccc2n1 | 1.7 | 0.8 | -1.5 | 1 | 16.3 | -12.6
Cc1nc2cc(Cl)ccc2n1-c1ccccc1 | 15.9 | 0.2 | 0.1 | 0.8 | 80.1* | 0.8
CCN(CC)c1nc(N)nc(N(c2ccccc2)c2ccccc2)n1 | 24.1 | 1 | -9.9 | 0.8 | -2.7 | 4.7
Cc1nn(Cc2ccccc2)c2sc(C(=O)N3CCN(Cc4ccc5c(c4)OCO5)CC3)cc12 | 66.7* | 0.6 | 5.7 | 0.3 | 39.3 | 14.2
CCN(CC)S(=O)(=O)c1ccc(N2CCCCC2)c(NC(=O)/C=C/c2ccc(OC)c(OC)c2)c1 | x | x | 14.9 | x | x | -19.5
COc1cccc(NC(=O)c2ccco2)c1 | 8.3 | 0.6 | -1.9 | 0.9 | 42.3 | -1.0
O=C1C(=C2SCCCS2)CC/C1=C\c1ccc(F)cc1 | 18.6 | 0.5 | x | 0.8 | 51.4* | x
CCOc1cc(S(=O)(=O)N2CCCCC2)ccc1Cl | -147.6 | 0.3 | -3.5 | 2.5* | 71.0* | 1.8
CCOc1cccc(CNn2cnnc2)c1OCc1ccccc1Cl | 19.5 | 0.2 | -4.4 | 0.8 | 75.7* | 3.2
CC(C)c1nnc(NC(=O)CN(C)S(=O)(=O)c2ccc3c(c2)OCCO3)s1 | -43.0 | 0.8 | -3.9 | 1.4 | 16.2 | 9.9
COC(=O)c1ccc(/C=N/Nc2nc(-c3ccccc3)cs2)cc1 | x | x | 28.0 | x | x | -5.3
Cc1ccc(-c2noc(CCC(=O)N(C)c3ccccc3C)n2)cc1 | 93.8* | 0.2 | -6.6 | 0.1 | 81.5* | 2.2
Fc1ccc(Br)cc1C1C=C(c2ccc(Br)s2)Nc2ncnn21 (configuration not stated) | 46.0 | 0 | 15.7 | 0.5 | 95.9* | 39.7
Cc1ccc(C)c(NC(=O)CSc2ccc(-c3ccco3)nn2)c1 | x | x | 0.8 | x | x | -5.0
COc1cc(C(=O)OCC(=O)c2c[nH]c3ccccc23)ccc1OCC(=O)N1CCOCC1 | 77.5* | 0.5 | -3.1 | 0.2 | 51.0* | -2.6
COc1cc(Cc2nc3ccc(S(=O)(=O)N4CCOCC4)cc3[nH]2)cc(OC)c1OC | 6.8 | 0.9 | 3.6 | 0.9 | 5.3 | 4.3
SMILES | CYP2C9 inh | CYP2C19 activ | Mac1 fbg enh | CYP2C9 act | CYP2C19 inhib | CD11b adhes inh
Cc1ccc(-c2nn(-c3ccccc3)cc2C(=O)Nc2ccc(C)c(S(=O)(=O)N3CCOCC3)c2)cc1 | x | x | 28.3 | x | x | -4.1
CCOC(=O)C1=C(C)N(C)C(C)=C(C(=O)OCC)C1c1ccccn1 | 86.3* | 0.5 | -0.8 | 0.1 | 50.0* | -46.2
CCc1nc(OCC(=O)c2ccccc2)c(C#N)c2c1COC(C)(C)C2 | 27.7 | 0.5 | 0.0 | 0.7 | 46.8 | -18.4
Cc1ccc(N2CC(C(=O)Nc3cc(C)ccc3F)CC2=O)cc1 (configuration not stated) | 90.4* | 0.3 | 4.3 | 0.1 | 75.0* | -19.1
CC1Cc2ccccc2N1C(=O)Cc1cccs1 (configuration not stated) | -6.5 | 0.7 | -0.5 | 1.1 | 28.9 | -20.0
CCOC(=O)c1[nH]c2cc(OC)c(OC)cc2c1NC(=O)c1ccc2c(c1)OCO2 | 10.7 | 1 | x | 0.9 | 0.5 | x
CC(NC(=O)c1ccnc(C(C)(C)C)c1)c1ccccc1 (configuration not stated) | 55.3* | 0.4 | -5.0 | 0.4 | 55.6* | -32.5
O=[N+]([O-])c1ccccc1/C=C/C=N/n1c(-c2ccc(Cl)cc2)n[nH]c1=S | 57.5* | 0.9 | 15.4 | 0.4 | 8.3 | -6.2
CN1CCc2c(sc3c2c(=O)n(-c2ccccc2)c2n[nH]c(=S)n32)C1 | 17.9 | 0.9 | 1.6 | 0.8 | 9.0 | -33.0
O=C(C1CCCN1S(=O)(=O)c1cccc2cccnc12)N1CCn2c1nc1ccccc12 (configuration not stated) | 57.6* | 1 | -3.7 | 0.4 | -0.5 | 2.2
Cc1cc(=O)[nH]c(N2CCCC2)n1 | 5.7 | 0.8 | -3.6 | 0.9 | 16.7 | -13.1
Cc1ccc(OCC(=O)OCC(=O)c2c(N)n(C)c(=O)n(C)c2=O)cc1C | 24.5 | 0.4 | 1.2 | 0.8 | 59.5* | 2.8
COc1cc([N+](=O)[O-])ccc1N/C=C/C(=O)c1cccs1 | 17.1 | 0.8 | -9.5 | 0.8 | 24.0 | 5.7
COC(=O)CCC(=O)c1oc2ccc(Cl)cc2c1NC(=O)CCCN1C(=O)c2ccccc2C1=O | 79.9* | 0.3 | x | 0.2 | 67.0* | x
COCCCNC(=O)CC(NS(=O)(=O)c1ccc(Cl)cc1)c1ccco1 (configuration not stated) | 51.8* | 0.4 | -5.9 | 0.5 | 60.8* | -21.0
Cc1nc2ncnn2c(Nc2ccc3c(c2)OCO3)c1Cc1ccccc1 | 29.3 | 0.3 | -3.3 | 0.7 | 72.1* | 17.1
C/C(=C\c1ccccc1)C(=O)n1nnc2ccccc21 | 3.9 | 0.7 | x | 1 | 28.2 | x
COc1ccc(C(=O)N2CCCC2)cc1 | -4.8 | 1 | 2.6 | 1 | 2.9 | -8.9
Cc1nnc(SCCn2c(N(C)Cc3ccccc3)nc3c2c(=O)[nH]c(=O)n3C)s1 | 9.0 | 1 | -1.6 | 0.9 | -3.8 | 0.4
